The values that follow come from PubChem BioAssay (Tox21).

The nature of experiment [1]: qHTS assay to identify small molecule agonists of the estrogen receptor alpha (ER-alpha) signaling pathway in the presence of an antagonist - cell viability counter screen (AID 1259386). For activity change, negative = cytotoxicity: series mostly up to about 92 µM.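 Note: cells exposed to compounds for 22 h at 37 °C before the viability read; nearly all actives have a fitted effect of over 30% in size.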 Note: potency is the fitted concentration of half-maximal effect. In outline:
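Cells are starved of estrogens for 5 days in charcoal-stripped serum, seeded for 24hr and co-treated with ICI-182,780 (10.0nM final) and test compounds. After 22hr at 37C, viability is read as CellTiter-Fluor fluorescence.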
In general terms: Quantitative high-throughput screening tests each substance at several concentrations.

For experiment [2], the target named is Progesterone receptor (Homo sapiens) (UniProt P06401). Kind of experiment: qHTS assay to identify small molecule antagonists of the progesterone receptor (PR) signaling pathway (AID 1346795; active = well fitted inhibition curve with a large enough effect in the signal ratio in the repeat runs, not every such curve was filed as active; the % refers to the signal ratio; note: potency is the fitted concentration of half-maximal effect). An outline of the steps:
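Antagonist mode: compounds tested against 1 nM (final) promegestone stimulation in HEK293T cells expressing PR-UAS-bla reporter, 16 hr at 37C, 5% CO2; beta-lactamase activity detected via B/G FRET substrate after 2 hr at room temperature.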

The nature of experiment [3]: qHTS assay to identify small molecule agonists of the progesterone receptor (PR) signaling pathway - cell viability counter screen (AID 1346799; calls by dose curve; note: nearly all actives have a fitted effect of over 45% in size; note: potency is the fitted concentration of half-maximal effect). An outline of the steps: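 Cells (PR-UAS-bla HEK293T) are plated at 3,000/well in 2% charcoal-stripped FBS medium, rested 6 hr, dosed and incubated 16 hr at 37C. CellTiter-Glo is then added and luminescence measured after 30 min at room temperature.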

Experiment [4] is described as follows: qHTS assay to identify small molecule agonists of the TGF-beta/Smad signaling pathway - cell viability counter screen (AID 1346829). For activity change, negative = cytotoxicity: top concentration of the series differs between compounds. Note: nearly all actives have a fitted effect of over 45% in size. Note: potency is the fitted concentration of half-maximal effect. In outline:
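CellTiter-Glo luminescence readout; SBE-bla HEK 293T cells, overnight plating, compound 5 hr at 37 C/5% CO2, then bla substrate 2 hr RT, then CellTiter-Glo 30 min RT.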

Experiment [5] can be described thus: qHTS assay to identify small molecule agonists of the TGF-beta/Smad signaling pathway (AID 1346859; active = well fitted activation curve with a large enough effect in the signal ratio in the repeat runs, not every such curve was filed as active; the % refers to the signal ratio; note: series mostly up to about 77 µM). In outline: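 Reporter line: HEK 293T with stably integrated SBE-controlled beta-lactamase. Compound exposure lasts 5 hr at 37 C and 5% CO2; substrate loading follows for 2 hr at room temperature, with emission read at 460 and 530 nm.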
Experiment [6] concerns the target Thyrotropin-releasing hormone receptor (Homo sapiens) (UniProt P34981). As to the kind of experiment: qHTS assay to identify small molecule antagonists of the thyrotropin-releasing hormone receptor (TRHR) signaling pathway (AID 1346877; active = well fitted inhibition curve with a large enough effect in the repeat runs, not every such curve was filed as active; note: potency is the fitted concentration of half-maximal effect). An outline of the steps: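 Cells (TRHR-HEK293) are plated and kept 18 h at 37 °C/5% CO2. A calcium-sensitive dye is added for 2 h, compound follows for 5 min at room temperature, and TRH is then given at 1 nM final.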

Experiment [7] is described as follows: qHTS assay to identify small molecule antagonists of the progesterone receptor (PR) signaling pathway - cell viability counter screen (AID 1346798). For activity change, negative = cytotoxicity: series mostly up to about 92 µM. Note: nearly all actives have a fitted effect of over 50% in size. Note: potency is the fitted concentration of half-maximal effect. In outline:
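Counter screen for cytotoxicity: viability of PR-UAS-bla HEK293T cells was measured with CellTiter-Glo luminescence following 16 hr compound exposure in the presence of R5020.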

Experiment [8] is described as follows: qHTS assay to identify small molecule antagonists of the TGF-beta/Smad signaling pathway - cell viability counter screen (AID 1346824). Note: nearly all actives have a fitted effect of over 50% in size. In outline:
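SBE-bla HEK 293T cells, incubated overnight, then compound plus 0.25 ng/mL TGF-beta1 (stock added) for 5 hr at 37 C. Viability was read in the same wells by CellTiter-Glo luminescence after 30 min at room temperature.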

In experiment [9] the target is Progesterone receptor (Homo sapiens) (UniProt P06401). Kind of experiment: qHTS assay to identify small molecule agonists of the progesterone receptor (PR) signaling pathway (AID 1346784; calls by dose curve; note: nearly all actives have a fitted effect of over 30% in size). An outline of the steps: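 Cells (PR-UAS-bla HEK 293T, GripTite) were plated in assay medium containing 2% charcoal-stripped FBS and incubated 6 hr. Test compounds in DMSO were added for 16 hr at 37C. FRET substrate was then loaded for 2 hr at room temperature before fluorescence reading.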

“And” between values parts separate entries of the source, which are not always exact repeats. Equal entries are not always repeated. Results filed as inconclusive are left out. Some compounds were tested as several samples or in several runs, with calls that do not always agree. The source made the active and inactive calls. Unless noted, calls come from the whole dose curve; as a rule, active = well fitted curve in the direction sought with a large enough effect in the repeat runs; inconclusive = weak or mixed curves; inactive = no such curve, though single readings can be large; an effect the other way counts as inactive or inconclusive.
% is set by controls: 0 for no effect and ±100 for the full control effect.

Sequence of Thyrotropin-releasing hormone receptor (Homo sapiens) (P34981 whole entry, looked up): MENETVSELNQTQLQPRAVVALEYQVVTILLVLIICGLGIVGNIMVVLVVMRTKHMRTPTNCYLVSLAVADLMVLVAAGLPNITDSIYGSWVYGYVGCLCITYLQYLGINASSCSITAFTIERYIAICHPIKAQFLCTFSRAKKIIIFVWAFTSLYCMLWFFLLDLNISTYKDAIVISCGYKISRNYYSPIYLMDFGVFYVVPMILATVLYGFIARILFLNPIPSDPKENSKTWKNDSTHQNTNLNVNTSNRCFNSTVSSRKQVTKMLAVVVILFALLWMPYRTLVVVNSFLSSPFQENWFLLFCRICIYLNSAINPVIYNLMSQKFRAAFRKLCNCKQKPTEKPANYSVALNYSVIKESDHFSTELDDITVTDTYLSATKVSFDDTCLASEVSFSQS
Sequence of Progesterone receptor (Homo sapiens) (P06401 whole entry, looked up): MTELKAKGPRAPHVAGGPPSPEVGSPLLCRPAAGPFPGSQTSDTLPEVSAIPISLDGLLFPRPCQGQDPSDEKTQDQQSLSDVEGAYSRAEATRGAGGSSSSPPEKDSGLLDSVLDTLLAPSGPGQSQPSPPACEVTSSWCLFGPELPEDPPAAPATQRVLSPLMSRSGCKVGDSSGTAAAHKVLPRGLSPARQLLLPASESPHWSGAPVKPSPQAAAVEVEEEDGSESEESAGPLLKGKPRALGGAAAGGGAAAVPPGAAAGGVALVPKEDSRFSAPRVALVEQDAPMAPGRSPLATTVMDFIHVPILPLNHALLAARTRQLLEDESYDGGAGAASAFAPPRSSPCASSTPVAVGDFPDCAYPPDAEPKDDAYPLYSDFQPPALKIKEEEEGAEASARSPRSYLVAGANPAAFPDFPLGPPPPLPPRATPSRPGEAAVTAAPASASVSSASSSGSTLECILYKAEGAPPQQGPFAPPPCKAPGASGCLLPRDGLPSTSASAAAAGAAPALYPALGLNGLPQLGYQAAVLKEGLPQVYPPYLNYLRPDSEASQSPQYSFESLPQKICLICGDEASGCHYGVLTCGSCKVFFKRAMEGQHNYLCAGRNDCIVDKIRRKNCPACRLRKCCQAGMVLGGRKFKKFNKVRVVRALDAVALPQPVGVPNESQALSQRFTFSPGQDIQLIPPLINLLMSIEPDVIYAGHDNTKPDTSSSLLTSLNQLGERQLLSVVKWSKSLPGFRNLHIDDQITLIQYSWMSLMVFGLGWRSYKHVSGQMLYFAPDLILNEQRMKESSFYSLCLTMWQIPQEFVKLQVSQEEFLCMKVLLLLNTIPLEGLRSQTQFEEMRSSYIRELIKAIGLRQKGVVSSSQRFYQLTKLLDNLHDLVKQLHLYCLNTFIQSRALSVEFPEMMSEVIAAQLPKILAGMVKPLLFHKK

In the case of `C=CC1(C)OC(=O)N(c2cc(Cl)cc(Cl)c2)C1=O` (stereo not given), the Potency result in experiment [1], in [4] and in [6] was “inactive” throughout. Besides, the Potency in experiment [2] was 21.6 µM (active); in experiment [3], 54.2 µM (active) and inactive. In [5], the call was inactive.
Turning to `CCOC(=O)NC(C)(C)Cc1ccc(Cl)cc1`, the Potency entry in experiment [1], in [2], in experiment [7], in [3] and in [4] was “inactive” each time. For the same molecule, the molecule was called inactive in [8] and in [5].
As to `Cc1ccc2cc(C)ccc2c1`, the Potency entry in [1], in experiment [2], in experiment [7], in experiment [3], in experiment [4] and in [6] was “inactive” throughout. The outcome in experiment [8] and in experiment [5] was inactive.
With `O=C(Cl)/C=C/C(=O)Cl`, the Potency entry in [1], in experiment [7] and in [4] was “inactive” each time.
On to `CC[C@H](N)c1ccccc1`, for which the Potency result in [1], in experiment [2], in experiment [3] and in experiment [4] was “inactive” in each case. In addition, in experiment [5], the outcome was inactive.
With `O=C1C2CC=CCC2C(=O)N1SC(Cl)(Cl)Cl` (stereo not given), the Potency result was “inactive and 42.6 µM (active)” in experiment [2]; “inactive and 48.2 µM (active)” in experiment [4]; “inactive and 33.3 µM (active)” in experiment [6].
Consider `Oc1ccc2c3c1O[C@H]1[C@@H](O)C=C[C@H]4[C@@H](C2)NCC[C@@]341`, for which the Potency entry in [9], in experiment [2], in experiment [7] and in [4] was “inactive” throughout. Moreover, the call in experiment [8] and in experiment [5] was inactive.
Consider `COc1ccc(CN2CCNCC2)c(OC)c1OC`, for which the Potency result in [1], in experiment [2], in experiment [7], in [4] and in experiment [6] was “inactive” each time. Further, the molecule was called inactive in experiment [8] and in experiment [5].
In the case of `O=CCCl`, the Potency entry in experiment [1], in [2], in [7], in experiment [3], in [4] and in [6] was “inactive” each time. For the same molecule, in experiment [5], the result was inactive.
`CCCOc1nn(C(=O)NS(=O)(=O)c2ccccc2C(=O)OC)c(=O)n1C`: the Potency entry in experiment [9], in experiment [2], in experiment [7], in experiment [3] and in [4] was “inactive” each time. Further, in [5], the molecule was classed as inactive.
As for `O=C(NC(O)C(Cl)(Cl)Cl)NC(O)C(Cl)(Cl)Cl` (stereo not given), the Potency result in experiment [1], in experiment [2], in experiment [7], in experiment [3] and in [4] was “inactive” throughout. Also, the call in experiment [5] was inactive.
Turning to `[P]#[In]`, the Potency entry in experiment [7], in [3] and in experiment [6] was “inactive” throughout. In addition, the result in experiment [8] and in experiment [5] was inactive.
On to `CON(C)C(=O)Nc1ccc(Br)cc1`, for which the Potency entry in experiment [9], in experiment [2], in [7], in [4] and in experiment [6] was “inactive” in each case. The molecule was called inactive in experiment [5].
As for `O=C(O)C(F)(F)C(F)(F)C(F)(F)C(F)(F)C(F)(F)C(F)(F)F`, the Potency result in [1], in [2], in experiment [4] and in experiment [6] was “inactive” throughout. Also, the Potency was 48.6 µM (active) in experiment [7] and 27.3 µM (active) in [3]. Also, the outcome in experiment [8] and in experiment [5] was inactive.
Regarding `Cc1ccc2c(c1)C1CN(C)CCC1N2` (stereo not given), the activity change, negative = cytotoxicity in [1] is -4.97% [at 19 µM] (inactive); in experiment [3], -23.2% [at 19 µM] (inactive); in [4], -8.68% [at 15.8 µM] (inactive). Also, the activity change, negative = inhibition in experiment [2] was 5.78% [at 18.9 µM] (inactive). In [8], the viability change, negative = cytotoxic is 0.721% [at 15.8 µM] (inactive). For the same molecule, the activation in experiment [5] is 3.74% [at 15.8 µM] (inactive).
In the case of `N[C@@H](Cc1ccc(Oc2cc(I)c(O)c(I)c2)c(I)c1)C(=O)O`, the Potency entry in [1], in [9], in [7], in [4] and in experiment [6] was “inactive” throughout. The call in experiment [8] and in [5] was inactive.
As for `CC(C)[C@]12CC(=O)[C@H](C)[C@H]1C2`, the Potency result in experiment [1], in experiment [3] and in experiment [4] was “inactive” in each case. Also, the molecule was classed as inactive in [8] and in experiment [5].
`CC(C)(N)Cc1ccc(Cl)cc1`: the Potency result in experiment [2] was “inactive”. In experiment [8], the call was inactive.
Take `C=C1C[C@@H]2[C@H](CC[C@]3(C)C(=O)CC[C@@H]23)[C@@]2(C)C=CC(=O)C=C12`: the Potency result in [9], in [4] and in [6] was “inactive” in each case. The result in experiment [8] was inactive.
On to `COc1ccc2c(C(=O)c3ccc(Cl)cc3)c(C)n(CC(=O)O)c2c1`, for which the Potency result in [9], in experiment [2], in experiment [7], in experiment [3], in experiment [4] and in experiment [6] was “inactive” each time. Further, the call in experiment [8] and in experiment [5] was inactive.
`CCN[C@@H](C)Cc1cccc(C(F)(F)F)c1`: the Potency entry in experiment [7], in [4] and in [6] was “inactive” each time. In addition, the outcome in experiment [8] was inactive.
For `CC[C@H](O)C(C[C@H](C)N(C)C)(c1ccccc1)c1ccccc1`, the Potency result in experiment [1], in experiment [9], in [3] and in experiment [4] was “inactive” in each case. Also, the result in experiment [5] was inactive.
On to `CCNc1nc(Cl)nc(NC(C)(C)C)n1`, for which the Potency entry in [9], in experiment [3] and in [4] was “inactive” throughout. In addition, the molecule was called inactive in experiment [8] and in experiment [5].
On to `CCCCCCCCBr`, for which the Potency entry in experiment [9], in experiment [2], in experiment [3] and in [4] was “inactive” in each case.
Take `C[C@H]1CCCC(=O)CCC/C=C/c2cc(O)cc(O)c2C(=O)O1`: the Potency in experiment [1] was 46.8 µM (active) and inactive; in experiment [2], 5.02 µM (active). Further, the outcome in [8] was inactive. Moreover, the Potency entry in experiment [4] and in experiment [6] was “inactive” each time.
Regarding `COc1ccc(C=O)cc1O`, the Potency entry in [9], in experiment [2], in experiment [3], in [4] and in experiment [6] was “inactive” each time. Besides, the call in [8] and in experiment [5] was inactive.
As to `C=C(Cl)CSC(=S)N(CC)CC`, the Potency result in experiment [1], in experiment [3] and in [4] was “inactive” throughout. In addition, the molecule was classed as inactive in [8] and in experiment [5].
With `O=P(O)(O)CN(CP(=O)(O)O)CP(=O)(O)O`, the Potency result in [1], in experiment [2], in experiment [7], in experiment [3] and in experiment [4] was “inactive” in each case. Moreover, the call in [5] was inactive.
In the case of `NCCOS(=O)(=O)O`, the Potency result in experiment [1], in experiment [2] and in experiment [3] was “inactive” each time. Moreover, the molecule was called inactive in experiment [8] and in experiment [5].
In the case of `CN(C)CCc1c[nH]c2cccc(OP(=O)(O)O)c12`, the Potency result in experiment [9], in experiment [2], in [7], in [3] and in experiment [6] was “inactive” each time. Besides, the result in experiment [8] and in [5] was inactive.
Consider `CN1C(=O)COc2c(C(=O)NC3CN4CCC3CC4)cc(Cl)cc21` (stereo not given), for which the Potency result in experiment [1], in experiment [2], in experiment [7], in [3] and in experiment [4] was “inactive” each time. In addition, the molecule was called inactive in [8] and in experiment [5].
As for `CCOC(=O)Nc1cccc(OC(=O)Nc2ccccc2)c1`, the Potency entry in experiment [9], in [2] and in experiment [7] was “inactive” in each case. Moreover, the result in [8] and in experiment [5] was inactive.
